Results published in PubChem BioAssay AID1159580 (chemical genetic matrix, 2015).
Among all 5,500 compounds or so, about 2,000 (36%) were called active. Roughly 18% stayed inconclusive and do not appear here. No stated cut-off is given here; in the data, active means normalized growth mostly below about 0.91 (no sharp cut-off); inconclusive means no clear call, values can overlap the other calls; inactive means mostly above about 0.92. The list shows a part of the results.

Assay: chemical genetic growth profiling, strain panel (AID 1159580);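 further: tested at 20 µM; growth read once vehicle control cultures reached saturation at 30 °C; 1 = growth at the plate median or of vehicle wells; lower values mean less growth of the strain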
Conditions: growth OD

Measured: normalized growth

C/C=C(/C)C(=O)O[C@@H]1[C@H](OC(C)=O)[C@@]2(CO)C(CC1(C)C)C1=CCC3[C@@]4(C)CC[C@H](O[C@@H]5O[C@H](C(=O)O)[C@@H](O[C@@H]6O[C@H](CO)[C@@H](O)[C@H](O)[C@H]6O)[C@H](O)[C@H]5O[C@@H]5O[C@H](CO)[C@@H](O)[C@H](O)[C@H]5O)[C@](C)(CO)C4CC[C@@]3(C)[C@]1(C)C[C@H]2O (some centres not stated)
inactive: S. cerevisiae deletion strains, locus YKL009W, strain mrt4, hits give low values 1.06 | S. cerevisiae deletion strains, locus YKL068W, hits give low values 1.01 | S. cerevisiae deletion strains, locus YKL085W, strain MDH1 (second series), hits give low values 1.06 | S. cerevisiae deletion strains, locus YKL085W, strain MDH1, hits give low values 1.06 | S. cerevisiae deletion strains, locus YKL160W, strain elf1, hits give low values 1.02 | S. cerevisiae deletion strains, locus YKR001C, strain vps1, hits give low values 1.01 | S. cerevisiae deletion strains, locus YKR026C, strain gcn3, hits give low values 0.99 | S. cerevisiae deletion strains, locus YKR091W, strain srl3, hits give low values 0.99 | S. cerevisiae deletion strains, locus YLL001W, strain dnm1, hits give low values 1.01 | S. cerevisiae deletion strains, locus YLL026W, hits give low values 0.988 | S. cerevisiae deletion strains, locus YLL041C, strain sdh2, hits give low values 0.983 | S. cerevisiae deletion strains, locus YLR027C, strain aat2, hits give low values 0.996 | S. cerevisiae deletion strains, locus YLR039C, strain RIC1, hits give low values 1.04 | S. cerevisiae deletion strains, locus YLR058C, strain SHM2, hits give low values 1.01 | S. cerevisiae deletion strains, locus YLR102C, strain apc9, hits give low values 1.02 | S. cerevisiae deletion strains, locus YLR113W, strain HOG1, hits give low values 0.967 | S. cerevisiae deletion strains, locus YLR221C, strain rsa3, hits give low values 1 | S. cerevisiae deletion strains, locus YLR258W, strain gsy2, hits give low values 0.981 | S. cerevisiae deletion strains, locus YLR262C, strain YPT6 (second series), hits give low values 1.01 | S. cerevisiae deletion strains, locus YLR262C, strain YPT6, hits give low values 1.08 | S. cerevisiae deletion strains, locus YLR268W, strain sec22, hits give low values 1.04 | S. cerevisiae deletion strains, locus YLR320W, strain mms22, hits give low values 0.973 | S. cerevisiae deletion strains, locus YLR330W, strain CHS5, hits give low values 1.01 | S. cerevisiae deletion strains, locus YLR342W, strain FKS1 (second series), hits give low values 1.05 | S. cerevisiae deletion strains, locus YLR342W, strain FKS1, hits give low values 0.988 | S. cerevisiae deletion strains, locus YLR357W, strain rsc2, hits give low values 0.984 | S. cerevisiae deletion strains, locus YLR370C, strain arc18, hits give low values 0.992 | S. cerevisiae deletion strains, locus YLR371W, strain rom2, hits give low values 1.03 | S. cerevisiae deletion strains, locus YLR384C, strain iki3, hits give low values 1 | S. cerevisiae deletion strains, locus YLR418C, strain cdc73, hits give low values 1 | S. cerevisiae deletion strains, locus YML016C, strain PPZ1, hits give low values 1.01 | S. cerevisiae deletion strains, locus YML032C, strain rad52, hits give low values 1.03 | S. cerevisiae deletion strains, locus YML120C, strain ndi1, hits give low values 1.01 | S. cerevisiae deletion strains, locus YML124C, strain tub3, hits give low values 1.02 | S. cerevisiae deletion strains, locus YMR058W, strain fet3, hits give low values 0.99 | S. cerevisiae deletion strains, locus YMR078C, strain ctf18, hits give low values 1.02 | S. cerevisiae deletion strains, locus YMR125W, strain sto1, hits give low values 0.959 | S. cerevisiae deletion strains, locus YMR129W, hits give low values 0.979 | S. cerevisiae deletion strains, locus YMR205C, strain PFK2, hits give low values 0.925 | S. cerevisiae deletion strains, locus YMR223W, strain ubp8, hits give low values 1.02 | S. cerevisiae deletion strains, locus YMR231W, strain pep5, hits give low values 0.973 | S. cerevisiae deletion strains, locus YMR307W, strain GAS1, hits give low values 1.08 | S. cerevisiae deletion strains, locus YNL067W, strain RPL9B, hits give low values 1.02 | S. cerevisiae deletion strains, locus YNL071W, strain lat1, hits give low values 1 | S. cerevisiae deletion strains, locus YNL183C, strain NPR1, hits give low values 0.969 | S. cerevisiae deletion strains, locus YNL209W, strain ssb2, hits give low values 0.988 | S. cerevisiae deletion strains, locus YNL233W, strain BNI4, hits give low values 1.01 | S. cerevisiae deletion strains, locus YNL248C, strain rpa49, hits give low values 1.02 | S. cerevisiae deletion strains, locus YNL250W, strain rad50, hits give low values 1.04 | S. cerevisiae deletion strains, locus YNL271C, strain bni1, hits give low values 1.03 | S. cerevisiae deletion strains, locus YNL298W, strain CLA4, hits give low values 1.01 | S. cerevisiae deletion strains, locus YNL307C, strain MCK1, hits give low values 1.03 | S. cerevisiae deletion strains, locus YNL322C, strain KRE1 (second series), hits give low values 0.983 | S. cerevisiae deletion strains, locus YNL322C, strain KRE1, hits give low values 1.01 | S. cerevisiae deletion strains, locus YNR049C, strain mso1, hits give low values 0.982 | S. cerevisiae deletion strains, locus YNR052C, strain pop2, hits give low values 1.02 | S. cerevisiae deletion strains, locus YOL006C, strain TOP1, hits give low values 0.991 | S. cerevisiae deletion strains, locus YOL012C, strain htz1 1.42 | S. cerevisiae deletion strains, locus YOL147C, strain pex11, hits give low values 1.02 | S. cerevisiae deletion strains, locus YOR001W, strain rrp6, hits give low values 0.992 | S. cerevisiae deletion strains, locus YOR061W, strain CKA2, hits give low values 1.01 | S. cerevisiae deletion strains, locus YOR069W, strain VPS5, hits give low values 1 | S. cerevisiae deletion strains, locus YOR070C, strain gyp1, hits give low values 1 | S. cerevisiae deletion strains, locus YOR080W, strain dia2, hits give low values 0.968 | S. cerevisiae deletion strains, locus YOR083W, strain WHI5, hits give low values 1.02 | S. cerevisiae deletion strains, locus YOR106W, strain vam3, hits give low values 1.01 | S. cerevisiae deletion strains, locus YOR136W, strain idh2, hits give low values 1.02 | S. cerevisiae deletion strains, locus YOR144C, strain elg1, hits give low values 1.02 | S. cerevisiae deletion strains, locus YOR184W, strain ser1, hits give low values 1.02 | S. cerevisiae deletion strains, locus YOR231W, strain MKK1, hits give low values 0.967 | S. cerevisiae deletion strains, locus YOR265W, strain rbl2, hits give low values 0.993 | S. cerevisiae deletion strains, locus YOR270C, strain vph1, hits give low values 0.883 | S. cerevisiae deletion strains, locus YOR290C, strain snf2, hits give low values 0.966 | S. cerevisiae deletion strains, locus YOR316C, strain cot1, hits give low values 1.02 | S. cerevisiae deletion strains, locus YPL051W, strain arl3, hits give low values 1.02 | S. cerevisiae deletion strains, locus YPL055C, strain LGE1, hits give low values 1 | S. cerevisiae deletion strains, locus YPL078C, strain atp4, hits give low values 1.01 | S. cerevisiae deletion strains, locus YPL106C, strain sse1, hits give low values 0.981 | S. cerevisiae deletion strains, locus YPL240C, strain hsp82, hits give low values 1.01 | S. cerevisiae deletion strains, locus YPL241C, strain CIN2, hits give low values 1 | S. cerevisiae deletion strains, locus YPL256C, strain CLN2, hits give low values 0.967 | S. cerevisiae deletion strains, locus YPR119W, strain clb2, hits give low values 1.03 | S. cerevisiae deletion strains, locus YPR141C, strain kar3, hits give low values 1.04 | S. cerevisiae deletion strains, locus YPR163C, strain tif3, hits give low values 1.02 | S. cerevisiae deletion strains, locus YPR167C, strain met16, hits give low values 1.02 | S. cerevisiae deletion strains, strain wtn01, hits give low values 1.02 | S. cerevisiae strains, strain wild type, hits give low values 1.01
